Records with an inconclusive call do not appear. Calls of active or inactive are those of the source. Unless noted, calls come from the whole dose curve; as a rule, active = well fitted curve in the direction sought with a large enough effect in the repeat runs; inconclusive = weak or mixed curves; inactive = no such curve, though single readings can be large; an effect the other way counts as inactive or inconclusive.
Experiments:
[1] = qHTS assay to identify small molecule agonists of the peroxisome proliferator-activated receptor delta (PPARd) signaling pathway - cell viability counter screen (AID 743211); note: nearly all actives have a fitted effect of over 55% in size
Method in brief: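 Counter screen for cytotoxicity run in parallel with the PPARd reporter screen. Beta-lactamase reporter HEK293H cells exposed to compounds 17 h; ATP-based CellTiter-Glo luminescence quantified viability.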

[2] = target: Peroxisome proliferator-activated receptor delta (Homo sapiens) (UniProt Q03181); assay: qHTS assay to identify small molecule agonists of the peroxisome proliferator-activated receptor delta (PPARd) signaling pathway (AID 743212; calls by dose curve)
Method in brief: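 GeneBLAzer PPARd UAS-bla HEK293H cells (beta-lactamase reporter under UAS control), plated and rested 5 h at 37 C, then exposed to compounds in DMSO at 37 C; LiveBLAzer B/G FRET substrate added, 2 h room temperature, fluorescence read.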

[3] = qHTS assay to identify small molecule antagonists of the peroxisome proliferator-activated receptor delta (PPARd) signaling pathway - cell viability counter screen (AID 743213); note: nearly all actives have a fitted effect of over 50% in size
Method in brief: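 Viability counter-screen, qHTS format: PPARd-bla HEK293H, L165041 300 nM final, 17 h compound exposure at 37 C, CellTiter-Glo luminescence after 30 min RT.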

[4] = target: Peroxisome proliferator-activated receptor delta (Homo sapiens) (UniProt Q03181); assay: qHTS assay to identify small molecule antagonists of the peroxisome proliferator-activated receptor delta (PPARd) signaling pathway (AID 743215; active = well fitted inhibition curve with a large enough effect in the signal ratio in the repeat runs, not every such curve was filed as active; the % refers to the signal ratio;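 note: cells stimulated with agonist L165041 at 300 nM final during compound exposure; series mostly up to about 62 µM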)
Method in brief: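 With L165041 present at 300 nM final, compounds were incubated 17 h at 37 C on PPARd UAS-bla HEK293H cells. A FRET-based beta-lactamase substrate was then applied for 2 h at room temperature and fluorescence intensity recorded.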

[5] = qHTS assay to identify small molecule agonists of the farnesoid-X-receptor (FXR) signaling pathway - cell viability counter screen (AID 743218); note: nearly all actives have a fitted effect of over 45% in size
Method in brief: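 After 16 h at 37 C with test compounds, FXR-bla HEK 293T cells were given LiveBLAzer B/G substrate for 2 h at RT and then CellTiter-Glo; luminescence was taken after 30 min.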

[6] = qHTS assay to identify small molecule antagonists of the farnesoid-X-receptor (FXR) signaling pathway - cell viability counter screen (AID 743221; active = well fitted cell-killing curve with a large enough effect in the repeat runs, not every such curve was filed as active; note: nearly all actives have a fitted effect of over 50% in size)
Method in brief: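 Multiplexed counter screen: viability of FXR-bla HEK 293T cells under agonist stimulation by chenodeoxycholic acid (50 uM, final) and test compound for 16 h at 37 C, measured by CellTiter-Glo luminescence in the reporter wells.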

[7] = qHTS assay to identify small molecule agonists of the vitamin D receptor (VDR) signaling pathway - cell viability counter screen (AID 743224); note: series mostly up to about 63 µM; nearly all actives have a fitted effect of over 50% in size
Method in brief: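 Here cell health was gauged by luminescent ATP detection (CellTiter-Glo, 30 min RT) in VDR-bla cells that had been incubated with test compounds for 16 h at 37C and 5% CO2.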

[8] = qHTS assay to identify small molecule antagonists of the vitamin D receptor (VDR) signaling pathway - cell viability counter screen (AID 743225); note: nearly all actives have a fitted effect of over 50% in size
Method in brief: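 HEK293T VDR-bla; cpd + 1a,25-(OH)2D3 3 nM final, 16 h 37C/5% CO2; B/G FRET substrate 2 h RT; then CellTiter-Glo 30 min RT, luminescence.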

[9] = qHTS assay to identify small molecule agonists of the NFkB signaling pathway (AID 1159509; active = well fitted curve in the direction sought with a large enough effect in the signal ratio in the repeat runs, not every such curve was filed as active; the % refers to the signal ratio; note: series mostly up to about 61 µM)
Method in brief: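 After overnight attachment, reporter cells received test compounds, DMSO or positive controls and were incubated 5 hr at 37 C. FRET substrate was then added for 1.5 hr at room temperature before dual-emission fluorescence reading.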

[10] = qHTS assay to identify small molecule agonists of the endoplasmic reticulum stress response signaling pathway (AID 1159516; active = well fitted activation curve with a large enough effect in the signal ratio in the repeat runs, not every such curve was filed as active; the % refers to the signal ratio)
Method in brief: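 Reporter HeLa cells (ESRE-beta-lactamase) underwent 5 hr compound incubation at 37 C and 5% CO2 in quantitative HTS format. Detection followed 2 hr of FRET substrate loading at room temperature.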

[11] = qHTS assay to identify small molecule agonists of the endoplasmic reticulum stress response signaling pathway - cell viability counter screen (AID 1159517; calls by dose curve)
Method in brief: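 Luminescence readout: CellTiter-Glo, 30 min RT, same wells as the ESRE-bla reporter read. HeLa ESRE-bla, 1,500 cells/well, o/n 37 C; cpd 5 hr 37 C/5% CO2.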

[12] = qHTS assay to identify small molecule antagonists of the retinoid-related orphan receptor gamma (ROR-gamma) signaling pathway - cell viability counter screen (AID 1159520); note: nearly all actives have a fitted effect of over 50% in size
Method in brief: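 Tet-on ROR gamma CHO cells (1,000/well) were plated 4 hr, given compounds in DMSO for 2 hr at 37 C, then induced with 1 uM final doxycycline for 16 hr. Viability was read as ATP by CellTiter-Glo luminescence after 30 min.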

[13] = target: Nuclear receptor ROR-gamma (Homo sapiens) (UniProt P51449); assay: qHTS assay to identify small molecule antagonists of the retinoid-related orphan receptor gamma (ROR-gamma) signaling pathway (AID 1159521)
Method in brief: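 Cells were plated, rested 4 h at 37 C, exposed to compounds for 2 h, then given 1 uM final doxycycline hyclate to induce RORγ expression. After 16 h, ONE-Glo luminescence from the ROR response element reporter was measured.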

[14] = qHTS assay to identify small molecule agonists of the AP-1 signaling pathway - cell viability counter screen (AID 1159525; calls by dose curve; note: nearly all actives have a fitted effect of over 55% in size)
Method in brief: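 ME-180 AP-1-bla, 2500 cells/well, Opti-MEM + 0.5% dialyzed FBS; overnight 37 °C; cpd 15-pt titration, 5 h 37 °C; CellTiter-Glo 30 min RT; luminescence read; normalised to TOAB and DMSO controls.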

[15] = qHTS assay to identify small molecule agonists of the AP-1 signaling pathway (AID 1159526; calls by dose curve)
[16] = target: Vitamin D3 receptor (Homo sapiens) (UniProt P11473); assay: qHTS assay to identify small molecule agonists of the vitamin D receptor (VDR) signaling pathway (AID 743222; calls by dose curve)
Method in brief: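 VDR-bla cells were seeded, left 4 h, treated with compounds in DMSO for 16 h, incubated 2 h at RT with B/G FRET substrate, and read for fluorescence.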

[17] = target: Vitamin D3 receptor (Homo sapiens) (UniProt P11473); assay: qHTS assay to identify small molecule antagonists of the vitamin D receptor (VDR) signaling pathway (AID 743223; active = well fitted inhibition curve with a large enough effect in the signal ratio in the repeat runs, not every such curve was filed as active; the % refers to the signal ratio)
Method in brief: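 Cells carrying a VDR-driven beta-lactamase reporter (VDR-bla) were co-treated with compound and 3 nM final 1alpha,25-dihydroxyvitamin D3 for 16 h at 37C; reporter activity was measured as FRET substrate fluorescence after 2 h at room temperature.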

[18] = target: Bile acid receptor (Homo sapiens) (UniProt Q96RI1); assay: qHTS assay to identify small molecule antagonists of the farnesoid-X-receptor (FXR) signaling pathway (AID 743217; active = well fitted inhibition curve with a large enough effect in the signal ratio in the repeat runs, not every such curve was filed as active; the % refers to the signal ratio)
Method in brief: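 In this cell-based antagonist screen, inhibition of CDCA-driven (50 uM final) UAS-beta-lactamase expression in HEK 293T cells was measured by FRET fluorescence following 16 h compound exposure at 37 °C.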

[19] = target: Bile acid receptor (Homo sapiens) (UniProt Q96RI1); assay: qHTS assay to identify small molecule agonists of the farnesoid-X-receptor (FXR) signaling pathway (AID 743220; active = well fitted activation curve with a large enough effect in the signal ratio in the repeat runs, not every such curve was filed as active; the % refers to the signal ratio)
Method in brief: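 Beta-lactamase reporter under UAS control in GeneBLAzer FXR HEK 293T cells (5000/well) measured with LiveBLAzer FRET substrate after 2 h at room temperature. Compound exposure lasted 16 h at 37C.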

[20] = qHTS assay to identify small molecule agonists of the NFkB signaling pathway - cell viability counter screen (AID 1159515; calls by dose curve; note: series mostly up to about 61 µM; nearly all actives have a fitted effect of over 55% in size)
Method in brief: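 5 hr compound treatment of NFkB-bla ME-180 cells (2,000/well, seeded overnight beforehand), followed by reporter substrate for 1.5 hr. CellTiter-Glo added afterward; luminescence after 30 min RT.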

Measured: Potency

Peroxisome proliferator-activated receptor delta (Homo sapiens), sequence (Q03181 whole entry, looked up): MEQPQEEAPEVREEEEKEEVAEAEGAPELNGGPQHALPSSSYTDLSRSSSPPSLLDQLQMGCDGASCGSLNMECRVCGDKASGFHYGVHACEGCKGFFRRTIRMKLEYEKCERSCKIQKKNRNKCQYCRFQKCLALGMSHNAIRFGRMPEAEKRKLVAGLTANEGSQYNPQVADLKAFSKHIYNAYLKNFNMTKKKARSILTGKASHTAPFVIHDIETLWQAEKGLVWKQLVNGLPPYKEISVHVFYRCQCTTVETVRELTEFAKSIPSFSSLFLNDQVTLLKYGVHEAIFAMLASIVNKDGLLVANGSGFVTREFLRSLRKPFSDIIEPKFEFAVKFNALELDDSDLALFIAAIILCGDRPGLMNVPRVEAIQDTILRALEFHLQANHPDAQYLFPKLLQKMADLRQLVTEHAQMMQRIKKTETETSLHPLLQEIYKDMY
Bile acid receptor (Homo sapiens), sequence (Q96RI1 whole entry, looked up): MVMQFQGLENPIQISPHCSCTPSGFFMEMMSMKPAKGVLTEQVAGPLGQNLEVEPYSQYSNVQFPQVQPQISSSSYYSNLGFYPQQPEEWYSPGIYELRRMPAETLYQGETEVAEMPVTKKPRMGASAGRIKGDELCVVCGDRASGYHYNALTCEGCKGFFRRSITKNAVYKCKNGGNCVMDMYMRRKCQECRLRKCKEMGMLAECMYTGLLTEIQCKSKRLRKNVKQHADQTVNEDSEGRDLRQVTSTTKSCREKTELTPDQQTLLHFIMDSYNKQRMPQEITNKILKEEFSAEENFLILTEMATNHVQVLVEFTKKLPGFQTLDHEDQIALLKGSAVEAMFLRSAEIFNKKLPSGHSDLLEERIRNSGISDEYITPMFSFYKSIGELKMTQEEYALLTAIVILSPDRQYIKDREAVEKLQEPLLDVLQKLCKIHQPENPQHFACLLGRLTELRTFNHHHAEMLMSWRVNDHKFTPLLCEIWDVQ
Vitamin D3 receptor (Homo sapiens), sequence (P11473 whole entry, looked up): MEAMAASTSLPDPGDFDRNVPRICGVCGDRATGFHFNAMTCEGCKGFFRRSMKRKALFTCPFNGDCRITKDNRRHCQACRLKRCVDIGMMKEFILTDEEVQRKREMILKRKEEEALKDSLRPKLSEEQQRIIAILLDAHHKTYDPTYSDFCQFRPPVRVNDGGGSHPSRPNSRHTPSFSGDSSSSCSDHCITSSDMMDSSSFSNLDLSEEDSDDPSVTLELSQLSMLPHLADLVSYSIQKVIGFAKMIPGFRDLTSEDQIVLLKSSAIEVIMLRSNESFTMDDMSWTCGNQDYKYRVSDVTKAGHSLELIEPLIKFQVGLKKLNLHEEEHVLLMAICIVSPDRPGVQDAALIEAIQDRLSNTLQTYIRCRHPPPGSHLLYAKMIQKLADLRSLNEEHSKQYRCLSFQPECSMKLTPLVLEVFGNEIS

O=S(=O)(O)SSS(=O)(=O)O
not listed: [16] | [17] | [18] | [19] | [20]
inactive: all other assays above

C=C(C)C(=O)OCCCCCCOC(=O)C(=C)C
not listed: [2] | [4] | [12] | [18] | [19] | [20]
inactive: all other assays above

CC(=O)OCC(=O)[C@@]1(O)[C@H](OC(C)=O)C[C@H]2[C@@H]3CCC4=CC(=O)C=C[C@]4(C)[C@@]3(F)[C@@H](O)C[C@@]21C
not listed: [9]
inactive: all other assays above

NS(=O)(=O)c1ccc(Cl)c(S(N)(=O)=O)c1
not listed: [2] | [4] | [18] | [19] | [20]
inactive: all other assays above

CO[Si](CCCCl)(OC)OC
not listed: [18] | [19] | [20]
inactive: all other assays above

CCCCCC1CCCC(=O)O1 (stereo not given)
not listed: [10] | [14] | [19] | [20]
inactive: all other assays above

O=C1NC2NC(=O)NC2N1 (stereo not given)
not listed: [8] | [19] | [20]
inactive: all other assays above

OC[C@@H](O)[C@H](O)[C@@H](O)[C@@H](O)CO
not listed: [2] | [4] | [11] | [12] | [17] | [18] | [19] | [20]
inactive: all other assays above

— PubChem BioAssay (Tox21)
